Measured values published in PubChem BioAssay (EPA / NIEHS).
Results filed as inconclusive are left out. Activity calls are given as the source filed them. The calls were made as follows: active = hit-call score of the fitted dose curve at least 0.9, where 1 is the maximum; inconclusive = response in the unintended direction; inactive = score below 0.9.

Experiments:
[1] = molecular target: rat Mineralocorticoid Receptor (MR), Nr3c2 (gene 25672) (UniProt P22199); assay: NVS_NR_rMR: NovaScreen (NVS) Nuclear Receptor Binding Assay for rat Mineralocorticoid Receptor (MR) (AID 2283355)
Outline: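 Single-concentration duplicate screen (25 uM) of radioligand binding in adrenalectomized rat brain supernatant; scintillation detection 24 h after dosing. Positive and negative controls ran on each plate, and confirmed actives went to concentration-response.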

[2] = tested on: guinea pig Dopamine Transporter (DAT), gene 100714898; assay: NVS_TR_gDAT: NovaScreen (NVS) Transporter Assay for guinea pig Dopamine Transporter (DAT) (AID 2283369);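 also: active compounds lower bound radioligand signal relative to DMSO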
Outline: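 Guinea pig striatal membranes; radioligand displacement measured by filter-based scintillation counting 2 h after dosing. Initial duplicate screen at 25 uM, then concentration-response up to 50 uM for hits; loss of signal versus DMSO baseline.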

[3] = molecular target: human Dopamine Transporter (DAT), SLC6A3 (gene 6531) (UniProt Q01959); assay: NVS_TR_hDAT: NovaScreen (NVS) Transporter Assay for human Dopamine Transporter (DAT) (AID 2283374);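 also: activity means loss of bound radioligand signal relative to DMSO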
Outline: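 Extracted human SLC6A3 protein incubated 1 h with radioligand and test chemical; bound fraction separated on filters and counted. Single 25 uM duplicate screen preceded concentration-response follow-up; positive and negative controls on every plate.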

[4] = molecular target: rat Serotonin Transporter (SERT), Slc6a4 (gene 25553) (UniProt P31652); assay: NVS_TR_rSERT: NovaScreen (NVS) Transporter Assay for rat Serotonin Transporter (SERT) (AID 2283375)
Outline: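 Rat forebrain membranes were incubated with test chemical for 1 hour; radioligand binding to SERT was measured by filter-based scintillation counting. Primary screen ran in duplicate at 25 uM, with actives followed up in concentration series; DMSO served as negative control.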

[5] = molecular target: human Norepinephrine Transporter (NET), SLC6A2 (gene 6530) (UniProt P23975); assay: NVS_TR_hNET: NovaScreen (NVS) Transporter Assay for human Norepinephrine Transporter (NET) (AID 2283377);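 also: cell-free membrane protein extracted from CHO cells expressing human NET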;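 as to AC50: displacement of radioligand from human NET seen as loss of scintillation signal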
Outline: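 In this cell-free binding screen, chemicals at 25 uM (duplicate) compete with a radioligand for CHO-derived human NET over 1 hour, with filter-based radiodetection.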

[6] = molecular target: Estrogen receptor (Homo sapiens) (UniProt P03372); assay: OT_ER_ERaERa_0480: Odyssey Thera (OT) 8-hour HEK293T Protein-Complementation Assay for Estrogen Receptor-alpha/-alpha Homodimer (AID 2283351);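 also: rise in fluorescence from reassembled reporter fragments on ERα LBD homodimer in nucleus or whole cell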
Outline: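 HEK293T cells stably expressing a PCA pair of ER alpha LBD (residues 310-547) were dosed for 8 hours. The gain in fluorescence intensity, nuclear for agonists and whole-cell for antagonists, was measured by laser scanning cytometry against DMSO vehicle.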

[7] = molecular target: Nuclear receptor subfamily 1 group I member 2 (Homo sapiens) (UniProt O75469); assay: NVS_NR_hPXR: NovaScreen (NVS) Nuclear Receptor Binding Assay for human Pregnane X Receptor (PXR) (AID 2283365);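 also: a drop in FRET signal versus DMSO baseline means the compound binds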
Outline: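 Cell-free binding assay with extracted human PXR protein, read by TR-FRET 2 h after dosing; loss of signal relative to DMSO baseline indicates binding. Primary screen at 25 uM in duplicate, actives retested in concentration series.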

[8] = molecular target: Glucocorticoid receptor (Homo sapiens) (UniProt P04150); assay: NVS_NR_hGR: NovaScreen (NVS) Nuclear Receptor Binding Assay for human Glucocorticoid Receptor (GR) (AID 2283363);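 as to AC50: activity is loss of specific radioligand binding signal relative to DMSO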
Outline: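 Single-readout cell-free binding: radioligand plus extracted receptor, 16-hour dosing, filter radiodetection; 25 uM duplicate primary, concentration series secondary.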

[9] = molecular target: T1, Estrogen receptor (Homo sapiens) + Estrogen receptor beta (Homo sapiens) (UniProt P03372+Q92731); assay: OT_ER_ERaERb_1440: Odyssey Thera (OT) 24-hour HEK293T Protein-Complementation Assay for Estrogen Receptor-alpha/-beta Homodimer (AID 2283356);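 also: heteromer of ER alpha and ER beta binding domains; hits raise reporter fluorescence and both agonists and antagonists give an increase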
Outline: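 HEK293T cells stably expressing a PCA pair of ERα LBD (aa 310-547) and ERβ LBD (aa 263-489) were dosed for 24 h. Fluorescence intensity increase versus DMSO vehicle was fitted as gain-of-signal.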

[10] = molecular target: Retinoic acid receptor alpha (Homo sapiens) (UniProt P10276); assay: NVS_NR_hRAR_Antagonist: NovaScreen (NVS) Nuclear Receptor Binding Assay for human Retinoic Acid Alpha Receptor Antagonism (RAR) (AID 2283358)
Outline: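 Chemicals were first tested in duplicate at 25 uM, then actives in concentration series, in a cell-free TR-FRET antagonist binding format. Measurements were taken 2 hours after dosing and loss of signal was evaluated against DMSO controls.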

[11] = molecular target: human Peroxisome Proliferator-activated Receptor alpha (PPARa), PPARA (gene 5465) (UniProt Q07869); assay: NVS_NR_hPPARa: NovaScreen (NVS) Nuclear Receptor Binding Assay for human Peroxisome Proliferator-activated Receptor alpha (PPARa) (AID 2283359);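 also: activity means loss of TR-FRET signal versus DMSO baseline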
Outline: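 One-hour incubation, cell-free extracted protein, TR-FRET binding readout; signal loss vs DMSO scored. Screen: 25 uM duplicates, confirmatory dose series for actives.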

[12] = molecular target: Retinoic acid receptor alpha (Homo sapiens) (UniProt P10276); assay: NVS_NR_hRARa_Agonist: NovaScreen (NVS) Nuclear Receptor Binding Assay for human Retinoic Acid Alpha Receptor Agonism (RAR) (AID 2283361)
Outline: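 Compounds screened at 25 uM, duplicate, then in concentration series if active. Detection: TR-FRET gain of signal versus DMSO after 2 h with cell-free extracted RARα.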

[13] = molecular target: guinea pig Sigma Receptor, Non-selective Binding, SIGMAR1 (gene 100135589) (UniProt Q60492); assay: NVS_OR_gSIGMA_NonSelective: NovaScreen (NVS) Nuclear Receptor Binding Assay for guinea pig Sigma Receptor, Non-selective Binding (AID 2283367)
Outline: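 Test chemicals were screened in duplicate at 25 uM, then in concentration series if active, against radioligand binding to guinea pig brain membranes; filtration and scintillation counting at 1 h measured remaining bound ligand.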

PGR (gene 5241) = PGR (gene 5241) (UniProt P06401); assay: NVS_NR_hPR: NovaScreen (NVS) Nuclear Receptor Binding Assay for human Progestron Receptor (PR) (AID 2283360);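 also: active means loss of bound radioligand signal versus DMSO baseline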
Outline: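 Competitive displacement of a labelled radioligand from T47D-derived receptor protein is measured in a cell-free format. Initial testing uses 25 uM in duplicate, with positive and negative controls on every plate.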

[14] = molecular target: T1, Estrogen receptor (Homo sapiens) + Estrogen receptor beta (Homo sapiens); assay: OT_ER_ERaERb_0480: Odyssey Thera (OT) 8-hour HEK293T Protein-Complementation Assay for Estrogen Receptor-alpha/-beta Heterodimer (AID 2283352)
Outline: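 HEK293T cells expressing ER-alpha/ER-beta LBD fusions to complementary reporter fragments were dosed with compound for 8 hours. Heterodimer formation was read as increased nuclear (agonist) or nuclear plus cytoplasmic (antagonist) mean fluorescence intensity versus DMSO vehicle.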

[15] = molecular target: Estrogen receptor beta (Homo sapiens) (UniProt Q92731); assay: OT_ER_ERbERb_0480: Odyssey Thera (OT) 8-hour HEK293T Protein-Complementation Assay for Estrogen Receptor-beta/-beta Homodimer (AID 2283357);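 also: active means signal gain over DMSO baseline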
Outline: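 Fluorescence gain from complemented reporter fragments on ER-beta LBD homodimer in HEK293T was quantified against DMSO controls after 8 h treatment, fixation in 4% formaldehyde and Draq5 staining.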

[16] = molecular target: human Thyroid Receptor Alpha (TRa), THRA (gene 7067) (UniProt P10827); assay: NVS_NR_hTRa_Antagonist: NovaScreen (NVS) Nuclear Receptor Binding Assay for human Thyroid Receptor Alpha Antagonism (TRa) (AID 2283362);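 also: activity is loss of signal relative to DMSO baseline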
Outline: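 Cell-free binding assay on extracted receptor protein, read 1 h after chemical dosing by AlphaLISA chemiluminescence; loss of signal relative to DMSO baseline marks antagonism. Primary screen ran in duplicate at 25 uM, with concentration series for actives.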

Chain of Estrogen receptor (Homo sapiens) (P03372 whole entry, looked up, the tested form may be a part): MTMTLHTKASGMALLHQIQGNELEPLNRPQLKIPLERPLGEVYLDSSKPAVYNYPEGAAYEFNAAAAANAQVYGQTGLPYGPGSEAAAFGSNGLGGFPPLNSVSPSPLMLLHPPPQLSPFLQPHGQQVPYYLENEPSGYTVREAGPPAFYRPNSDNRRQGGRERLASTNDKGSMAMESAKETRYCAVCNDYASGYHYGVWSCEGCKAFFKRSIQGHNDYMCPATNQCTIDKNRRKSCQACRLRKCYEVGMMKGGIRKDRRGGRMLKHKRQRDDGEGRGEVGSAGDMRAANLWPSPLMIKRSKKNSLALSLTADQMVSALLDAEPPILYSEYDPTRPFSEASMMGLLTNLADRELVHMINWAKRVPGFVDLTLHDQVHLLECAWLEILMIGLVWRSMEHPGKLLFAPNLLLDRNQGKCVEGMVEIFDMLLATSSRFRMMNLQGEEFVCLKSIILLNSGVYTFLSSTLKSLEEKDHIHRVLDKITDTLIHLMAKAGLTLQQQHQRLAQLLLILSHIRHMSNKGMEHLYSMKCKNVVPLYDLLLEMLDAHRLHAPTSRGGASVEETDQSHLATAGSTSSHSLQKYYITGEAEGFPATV
T1 sequence (P03372 whole entry, looked up, the tested form may be a part): as above
T1 sequence (Q92731 whole entry, looked up, the tested form may be a part): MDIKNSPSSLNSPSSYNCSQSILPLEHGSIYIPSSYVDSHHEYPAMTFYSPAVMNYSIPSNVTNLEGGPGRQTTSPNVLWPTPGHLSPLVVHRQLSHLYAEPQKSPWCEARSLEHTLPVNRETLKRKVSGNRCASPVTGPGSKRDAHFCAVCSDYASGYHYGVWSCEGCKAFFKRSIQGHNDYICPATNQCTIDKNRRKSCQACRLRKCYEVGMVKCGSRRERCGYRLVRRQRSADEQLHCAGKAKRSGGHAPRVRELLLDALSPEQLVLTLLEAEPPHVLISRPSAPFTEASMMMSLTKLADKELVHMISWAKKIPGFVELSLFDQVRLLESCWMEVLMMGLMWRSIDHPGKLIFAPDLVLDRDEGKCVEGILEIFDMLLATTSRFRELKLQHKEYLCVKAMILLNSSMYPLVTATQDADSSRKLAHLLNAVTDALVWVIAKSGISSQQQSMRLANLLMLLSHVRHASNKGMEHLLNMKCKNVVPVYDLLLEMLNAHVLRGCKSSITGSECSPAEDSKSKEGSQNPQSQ
Chain of human Peroxisome Proliferator-activated Receptor alpha (PPARa), PPARA (gene 5465) (Q07869 whole entry, looked up): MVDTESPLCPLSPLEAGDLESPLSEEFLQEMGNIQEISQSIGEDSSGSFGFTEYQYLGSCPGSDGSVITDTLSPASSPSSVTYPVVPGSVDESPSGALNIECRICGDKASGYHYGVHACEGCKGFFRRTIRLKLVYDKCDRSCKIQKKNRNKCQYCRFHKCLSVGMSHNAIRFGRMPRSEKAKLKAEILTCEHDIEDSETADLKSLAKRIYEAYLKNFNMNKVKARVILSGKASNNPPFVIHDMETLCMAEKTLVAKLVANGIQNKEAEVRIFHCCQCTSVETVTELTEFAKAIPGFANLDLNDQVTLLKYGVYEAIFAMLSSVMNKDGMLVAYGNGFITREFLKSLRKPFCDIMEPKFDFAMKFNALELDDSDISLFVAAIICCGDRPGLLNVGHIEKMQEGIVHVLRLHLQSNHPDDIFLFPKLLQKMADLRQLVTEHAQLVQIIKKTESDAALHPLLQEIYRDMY
Chain of Nuclear receptor subfamily 1 group I member 2 (Homo sapiens) (O75469 whole entry, looked up): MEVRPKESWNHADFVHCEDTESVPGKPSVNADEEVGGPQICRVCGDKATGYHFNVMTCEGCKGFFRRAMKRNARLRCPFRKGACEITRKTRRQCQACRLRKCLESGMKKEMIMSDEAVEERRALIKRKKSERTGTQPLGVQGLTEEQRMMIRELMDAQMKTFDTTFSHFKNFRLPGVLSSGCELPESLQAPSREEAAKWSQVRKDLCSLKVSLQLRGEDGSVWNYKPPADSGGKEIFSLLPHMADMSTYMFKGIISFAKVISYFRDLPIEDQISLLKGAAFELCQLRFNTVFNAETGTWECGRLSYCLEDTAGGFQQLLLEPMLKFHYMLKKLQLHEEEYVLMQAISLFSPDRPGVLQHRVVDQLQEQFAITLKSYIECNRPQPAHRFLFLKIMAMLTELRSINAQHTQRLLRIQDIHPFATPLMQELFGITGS
Chain of human Dopamine Transporter (DAT), SLC6A3 (gene 6531) (Q01959 whole entry, looked up): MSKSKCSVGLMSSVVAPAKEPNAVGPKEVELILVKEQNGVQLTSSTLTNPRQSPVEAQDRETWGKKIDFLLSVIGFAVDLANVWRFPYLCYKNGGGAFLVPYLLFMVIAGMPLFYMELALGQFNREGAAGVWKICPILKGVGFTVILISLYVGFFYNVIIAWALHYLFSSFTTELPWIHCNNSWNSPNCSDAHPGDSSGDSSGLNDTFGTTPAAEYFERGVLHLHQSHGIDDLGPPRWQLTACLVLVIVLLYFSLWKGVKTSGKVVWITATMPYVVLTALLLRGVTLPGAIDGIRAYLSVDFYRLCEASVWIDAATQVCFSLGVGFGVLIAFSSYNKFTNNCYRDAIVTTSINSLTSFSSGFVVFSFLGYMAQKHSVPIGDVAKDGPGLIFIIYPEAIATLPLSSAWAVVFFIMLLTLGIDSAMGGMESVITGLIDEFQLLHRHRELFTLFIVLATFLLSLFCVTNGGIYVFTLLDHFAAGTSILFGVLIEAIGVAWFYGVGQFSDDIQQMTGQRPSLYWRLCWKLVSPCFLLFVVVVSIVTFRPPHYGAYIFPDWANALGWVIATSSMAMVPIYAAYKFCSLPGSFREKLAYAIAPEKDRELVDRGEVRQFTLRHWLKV
Chain of Glucocorticoid receptor (Homo sapiens) (P04150 whole entry, looked up): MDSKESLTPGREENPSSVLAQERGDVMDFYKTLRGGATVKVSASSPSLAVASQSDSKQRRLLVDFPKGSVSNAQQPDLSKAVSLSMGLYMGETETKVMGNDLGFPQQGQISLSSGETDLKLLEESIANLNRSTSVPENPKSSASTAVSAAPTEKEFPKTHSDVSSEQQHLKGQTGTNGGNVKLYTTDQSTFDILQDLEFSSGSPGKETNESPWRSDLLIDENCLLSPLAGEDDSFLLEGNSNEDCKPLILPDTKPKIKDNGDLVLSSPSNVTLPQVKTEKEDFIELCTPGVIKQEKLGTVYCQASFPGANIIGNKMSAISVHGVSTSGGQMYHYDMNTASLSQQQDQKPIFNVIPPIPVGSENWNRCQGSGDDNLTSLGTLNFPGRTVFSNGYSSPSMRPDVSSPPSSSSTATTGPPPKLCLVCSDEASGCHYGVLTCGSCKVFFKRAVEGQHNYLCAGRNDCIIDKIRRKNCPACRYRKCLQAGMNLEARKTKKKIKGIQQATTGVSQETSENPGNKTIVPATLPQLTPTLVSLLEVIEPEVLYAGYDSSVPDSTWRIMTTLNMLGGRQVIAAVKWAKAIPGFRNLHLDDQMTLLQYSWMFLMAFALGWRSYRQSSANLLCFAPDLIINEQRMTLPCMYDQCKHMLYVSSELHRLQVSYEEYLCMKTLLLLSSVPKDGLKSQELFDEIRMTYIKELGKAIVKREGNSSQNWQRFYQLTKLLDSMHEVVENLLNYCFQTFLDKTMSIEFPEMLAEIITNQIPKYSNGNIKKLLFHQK
Chain of Retinoic acid receptor alpha (Homo sapiens) (P10276 whole entry, looked up): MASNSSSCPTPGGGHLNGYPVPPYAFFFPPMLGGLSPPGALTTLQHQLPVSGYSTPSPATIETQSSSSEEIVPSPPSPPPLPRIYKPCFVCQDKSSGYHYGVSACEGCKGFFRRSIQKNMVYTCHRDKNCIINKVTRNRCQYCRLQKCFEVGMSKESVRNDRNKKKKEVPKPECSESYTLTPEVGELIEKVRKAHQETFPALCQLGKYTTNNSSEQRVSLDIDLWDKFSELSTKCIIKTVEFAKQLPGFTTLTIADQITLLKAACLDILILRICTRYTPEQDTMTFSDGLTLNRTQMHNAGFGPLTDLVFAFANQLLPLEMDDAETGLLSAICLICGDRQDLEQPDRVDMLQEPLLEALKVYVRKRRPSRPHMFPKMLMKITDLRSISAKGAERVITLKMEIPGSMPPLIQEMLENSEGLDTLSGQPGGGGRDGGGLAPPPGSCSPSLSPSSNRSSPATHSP
Chain of guinea pig Sigma Receptor, Non-selective Binding, SIGMAR1 (gene 100135589) (Q60492 whole entry, looked up): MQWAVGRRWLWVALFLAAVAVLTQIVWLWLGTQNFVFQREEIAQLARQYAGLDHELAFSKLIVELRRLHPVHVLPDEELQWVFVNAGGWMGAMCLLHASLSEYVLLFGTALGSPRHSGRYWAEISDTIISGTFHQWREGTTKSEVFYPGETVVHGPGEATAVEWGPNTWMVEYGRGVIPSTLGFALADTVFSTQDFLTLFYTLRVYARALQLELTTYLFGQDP

**Q.** Which results are given for `Oc1ccc(/C=C/c2cc(O)cc(O)c2)cc1`?
**A.** outcome [1]: inactive; AC50 [2]: 6.63 µM (active); AC50 [3]: 4.8 µM (active); outcome [4]: inactive; AC50 [5]: 3.12 µM (active)

**Q.** How did the outcome [6] turn out when `C/C=C/C=C/CCCCCCCO` was run?
**A.** Its outcome is “inactive”.

**Q.** And the AC50 [7]?
**A.** Its AC50 is 25 µM (active).

**Q.** With `CO[Si](CCCS)(OC)OC` as the molecule, how does the outcome [8] read?
**A.** Its outcome is “inactive”.

**Q.** For `CCCCCCCCCC[N+](C)(CCCCCCCCCC)CCC[Si](OC)(OC)OC`, which outcome [6] is on record?
**A.** The outcome was “inactive”.

**Q.** And the AC50 [9]?
**A.** The AC50 was 11.8 µM (active).

**Q.** And the outcome [10]?
**A.** Its outcome is “inactive”.

**Q.** What about the AC50 [11] of the same molecule?
**A.** The AC50 was 8.29 µM (active).

**Q.** And the AC50 [12]?
**A.** Its AC50 is 25 µM (active).

**Q.** And the outcome [8]?
**A.** Its outcome is “inactive”.

**Q.** And the AC50 [7]?
**A.** Its AC50 is 4.21 µM (active).

**Q.** For `c1ccc(-c2nc3ccccc3[nH]2)cc1`, which AC50 [3] is on record?
**A.** The AC50 was 14.9 µM (active).

**Q.** What about the AC50 [5] of the same molecule?
**A.** The AC50 was 12 µM (active).

**Q.** `c1ccc2c(c1)[nH]c1ccccc12` was tested. Which AC50 [5] did it give?
**A.** The AC50 was 0.94 µM (active).

**Q.** `CCc1cccc(CC)c1` was tested. Which outcome [8] did it give?
**A.** Its outcome is “inactive”.

**Q.** Which AC50 [13] does the source give for `CCN(CC)c1cccc(C)c1` here?
**A.** Its AC50 is 38.5 µM (active).

**Q.** What about the AC50 [2] of the same molecule?
**A.** The AC50 was 4.96 µM (active).

**Q.** For `CCOC(=O)/C=C\C(=O)OCC`, which outcome [8] is on record?
**A.** The outcome was “inactive”.

**Q.** Which outcome [6] does the source give for `CC1=NN(c2ccc(S(=O)(=O)O)cc2)C(=O)C1N=Nc1ccccc1` (stereo unspecified) here?
**A.** The outcome was “inactive”.

**Q.** What about the AC50 [8] of the same molecule?
**A.** Its AC50 is 12.8 µM (active).

**Q.** `CCCCCCO` was tested. Which outcome [6] did it give?
**A.** Its outcome is “inactive”.

**Q.** What about the outcome [11] of the same molecule?
**A.** The outcome was “inactive”.

**Q.** What does the source list for `CCCCNS(=O)(=O)c1ccc(C)cc1`?
**A.** outcome [6]: inactive; outcome [11]: inactive; outcome [12]: inactive; outcome [7]: inactive

**Q.** For `C=C(C)C1CC=C(C)CC1` (stereo unspecified), which outcome [6] is on record?
**A.** The outcome was “inactive”.

**Q.** What about the outcome [8] of the same molecule?
**A.** Its outcome is “inactive”.

**Q.** Which results are given for `O=C(O)CC(C(=O)O)S(=O)(=O)O` (stereo unspecified)?
**A.** outcome [6]: inactive; outcome [7]: inactive

**Q.** For `[Cl][Eu]([Cl])[Cl]`, which AC50 [2] is on record?
**A.** The AC50 was 18.2 µM (active).

**Q.** And the AC50 [5]?
**A.** Its AC50 is 45.2 µM (active).

**Q.** `CCOC(=O)C1=NN(c2ccc(Cl)cc2Cl)C(C)(C(=O)OCC)C1` (stereo unspecified) was tested. Which AC50 [2] did it give?
**A.** The AC50 was 15.8 µM (active).

**Q.** For `Cc1cc(C)n(CO)n1`, which outcome [6] is on record?
**A.** The outcome was “inactive”.

**Q.** And the outcome [5]?
**A.** Its outcome is “inactive”.

**Q.** `CC1=CC=C(C(C)C)CC1` was tested. Which outcome [6] did it give?
**A.** The outcome was “inactive”.

**Q.** And the outcome [7]?
**A.** Its outcome is “inactive”.

**Q.** With `CCCCCCOc1ccc(N)cc1` as the molecule, how does the outcome [6] read?
**A.** The outcome was “inactive”.

**Q.** What about the outcome [8] of the same molecule?
**A.** The outcome was “inactive”.

**Q.** What about the outcome [7] of the same molecule?
**A.** Its outcome is “inactive”.

**Q.** Which outcome [8] does the source give for `CC(C)[N+](C)(CCOC(=O)C1c2ccccc2Oc2ccccc21)C(C)C` here?
**A.** The outcome was “inactive”.

**Q.** What about the AC50 [13] of the same molecule?
**A.** Its AC50 is 2.4 µM (active).

**Q.** For `COC(=O)C=Cc1ccccc1`, which outcome [5] is on record?
**A.** Its outcome is “inactive”.

**Q.** For `COC(OC)(C(=O)c1ccccc1)c1ccccc1`, which AC50 [2] is on record?
**A.** The AC50 was 18 µM (active).

**Q.** Which outcome (PGR (gene 5241)) does the source give for `CCC(C)c1ccccc1` (stereo unspecified) here?
**A.** The outcome was “inactive”.

**Q.** What does the source list for `NC(=O)Nc1ccccc1`?
**A.** outcome [14]: inactive; outcome [9]: inactive; outcome [15]: inactive; outcome [10]: inactive

**Q.** What does the source list for `CCCCC/C=C\C/C=C\CCCCCCCC(=O)O`?
**A.** outcome [6]: inactive; outcome [10]: inactive; AC50 [11]: 13.1 µM (active); outcome [16]: inactive; AC50 [7]: 4.88 µM (active)

**Q.** How did the outcome [6] turn out when `O=c1c(O)c(-c2ccc(O)cc2O)oc2cc(O)cc(O)c12` was run?
**A.** The outcome was “inactive”.

**Q.** What about the AC50 [10] of the same molecule?
**A.** Its AC50 is 6.95 µM (active).

**Q.** What about the AC50 [12] of the same molecule?
**A.** Its AC50 is 25 µM (active).

**Q.** What about the AC50 [8] of the same molecule?
**A.** The AC50 was 25 µM (active).

**Q.** What about the AC50 [7] of the same molecule?
**A.** The AC50 was 6.31 µM (active).

**Q.** Which outcome [3] does the source give for `Nc1ncnc2nc[nH]c12` here?
**A.** Its outcome is “inactive”.

**Q.** For `O=C(Oc1ccccc1)c1ccccc1C(=O)Oc1ccccc1`, which AC50 [2] is on record?
**A.** Its AC50 is 3.31 µM (active).

**Q.** And the AC50 [3]?
**A.** Its AC50 is 0.758 µM (active).
